Data on 8 sequences can be found in paper PMC7862700, “An all-to-all approach to the identification of sequence-specific readers for epigenetic DNA modifications on cytosine”.

Assay in all cases: DAPPL (digital affinity profiling via proximity ligation, sequencing); 10 mM Tris-HCl pH 7.5, 50 mM NaCl, 1 mM DTT, 4% glycerol, room temperature, 30 min; GST-TFs on glutathione beads, 16-mer random dsDNA library, 0.1% formaldehyde crosslink after washing; high values mean tight binding
Holding throughout (conditions): protein: recombinant; tags: N-terminal GST; dsDNA, one strand shown

The target of experiment [1] is T1, FLI1 (Homo sapiens, UniProt Q01543 1-452).
T1 sequence: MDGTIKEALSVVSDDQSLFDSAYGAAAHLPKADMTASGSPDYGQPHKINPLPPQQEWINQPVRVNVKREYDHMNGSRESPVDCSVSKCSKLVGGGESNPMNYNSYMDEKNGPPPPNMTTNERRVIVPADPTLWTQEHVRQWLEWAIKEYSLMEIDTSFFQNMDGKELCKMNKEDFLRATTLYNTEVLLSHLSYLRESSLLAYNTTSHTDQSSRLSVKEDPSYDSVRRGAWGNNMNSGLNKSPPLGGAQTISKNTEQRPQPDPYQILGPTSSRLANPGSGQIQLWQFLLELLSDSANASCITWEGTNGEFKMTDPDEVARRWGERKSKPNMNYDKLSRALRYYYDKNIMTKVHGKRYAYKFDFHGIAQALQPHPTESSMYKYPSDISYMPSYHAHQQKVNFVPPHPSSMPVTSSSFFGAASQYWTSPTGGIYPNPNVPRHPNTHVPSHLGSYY
An outline of the steps:
(§1)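 Pools of DNA-barcoded human transcription factors, expressed in yeast as GST fusions on glutathione beads and combined with a tag-only sample, were incubated with 200 nmole of a 16-mer random double-stranded DNA library. Incubation took 30 min at room temperature in Tris/NaCl/DTT/glycerol buffer and was followed by washing, 0.1% formaldehyde crosslinking, proximity ligation (BsaI/T4 ligase, 1 h, 37 °C), PCR amplification and sequencing on an Illumina NextSeq500. Binding signal is the ratio of a hexamer's read frequency for a factor to its frequency for the tag-only sample.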

In experiment [2] the target is T2, ELK1 (Homo sapiens, UniProt P19419 1-428).
T2 sequence: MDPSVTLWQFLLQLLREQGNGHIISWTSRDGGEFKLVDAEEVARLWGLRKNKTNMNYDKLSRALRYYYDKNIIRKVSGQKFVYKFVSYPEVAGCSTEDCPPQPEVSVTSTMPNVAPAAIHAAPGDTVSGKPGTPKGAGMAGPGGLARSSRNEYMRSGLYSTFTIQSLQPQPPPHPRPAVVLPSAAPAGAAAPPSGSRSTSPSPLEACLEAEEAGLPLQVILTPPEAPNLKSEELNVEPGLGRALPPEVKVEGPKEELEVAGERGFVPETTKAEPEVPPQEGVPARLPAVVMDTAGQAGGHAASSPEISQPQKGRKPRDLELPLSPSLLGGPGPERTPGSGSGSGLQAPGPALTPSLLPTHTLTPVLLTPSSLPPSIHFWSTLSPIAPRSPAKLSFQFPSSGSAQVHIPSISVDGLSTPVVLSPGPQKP
An outline of the steps: as §1

Experiment [3] deals with T3, GABPA (Homo sapiens, UniProt Q06546 1-454).
T3 sequence: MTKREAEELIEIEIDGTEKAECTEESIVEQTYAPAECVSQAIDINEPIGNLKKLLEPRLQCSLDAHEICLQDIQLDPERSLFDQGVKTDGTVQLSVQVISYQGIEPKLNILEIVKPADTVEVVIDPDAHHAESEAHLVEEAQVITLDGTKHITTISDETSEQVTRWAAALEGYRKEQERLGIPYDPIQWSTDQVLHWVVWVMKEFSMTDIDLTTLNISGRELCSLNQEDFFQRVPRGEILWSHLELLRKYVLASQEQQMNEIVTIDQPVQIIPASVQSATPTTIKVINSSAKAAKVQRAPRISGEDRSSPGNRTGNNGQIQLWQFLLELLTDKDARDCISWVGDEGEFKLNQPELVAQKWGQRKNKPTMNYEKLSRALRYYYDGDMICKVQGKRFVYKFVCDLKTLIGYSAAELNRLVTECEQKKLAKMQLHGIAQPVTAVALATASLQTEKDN
An outline of the steps: as §1

Experiment [4] has as its target T4, ERG (Homo sapiens, UniProt P11308 1-479).
T4 sequence: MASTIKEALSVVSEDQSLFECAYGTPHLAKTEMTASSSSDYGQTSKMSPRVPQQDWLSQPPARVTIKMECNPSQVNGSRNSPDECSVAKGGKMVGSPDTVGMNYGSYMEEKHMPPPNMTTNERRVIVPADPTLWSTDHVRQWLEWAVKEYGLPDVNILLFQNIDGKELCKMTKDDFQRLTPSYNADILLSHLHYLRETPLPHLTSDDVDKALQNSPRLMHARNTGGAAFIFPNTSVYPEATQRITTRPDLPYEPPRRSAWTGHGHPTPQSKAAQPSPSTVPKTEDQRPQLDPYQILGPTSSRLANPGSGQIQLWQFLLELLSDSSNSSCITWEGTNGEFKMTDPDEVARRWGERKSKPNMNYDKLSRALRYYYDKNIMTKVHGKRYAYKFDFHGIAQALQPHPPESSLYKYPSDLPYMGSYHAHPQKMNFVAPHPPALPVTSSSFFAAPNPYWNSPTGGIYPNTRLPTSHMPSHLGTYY
An outline of the steps:
as §1

The target of experiment [5] is ELF1 (Homo sapiens, UniProt P32519 1-619). The gist of the method: as §1
Experiment [6] deals with T5, EHF (Homo sapiens, UniProt Q9NZC4 1-300).
T5 sequence: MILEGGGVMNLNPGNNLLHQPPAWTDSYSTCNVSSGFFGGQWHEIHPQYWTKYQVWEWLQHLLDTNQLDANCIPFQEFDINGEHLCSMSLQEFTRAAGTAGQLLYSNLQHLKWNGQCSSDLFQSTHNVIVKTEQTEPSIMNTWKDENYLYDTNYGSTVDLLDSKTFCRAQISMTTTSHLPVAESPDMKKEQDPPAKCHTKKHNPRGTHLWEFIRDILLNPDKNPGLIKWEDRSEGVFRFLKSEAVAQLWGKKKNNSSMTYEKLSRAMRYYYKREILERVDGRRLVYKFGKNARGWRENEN
The gist of the method:
as §1

For experiment [7], the target named is SPI1 (Homo sapiens, UniProt P17947 1-270). An outline of the steps:
as §1

Experiment [8] addresses SPIB (Homo sapiens, UniProt Q01892 1-262). An outline of the steps: as §1
Experiment [9] has as its target T6, ELK3 (Homo sapiens, UniProt P41970 1-407).
T6 sequence: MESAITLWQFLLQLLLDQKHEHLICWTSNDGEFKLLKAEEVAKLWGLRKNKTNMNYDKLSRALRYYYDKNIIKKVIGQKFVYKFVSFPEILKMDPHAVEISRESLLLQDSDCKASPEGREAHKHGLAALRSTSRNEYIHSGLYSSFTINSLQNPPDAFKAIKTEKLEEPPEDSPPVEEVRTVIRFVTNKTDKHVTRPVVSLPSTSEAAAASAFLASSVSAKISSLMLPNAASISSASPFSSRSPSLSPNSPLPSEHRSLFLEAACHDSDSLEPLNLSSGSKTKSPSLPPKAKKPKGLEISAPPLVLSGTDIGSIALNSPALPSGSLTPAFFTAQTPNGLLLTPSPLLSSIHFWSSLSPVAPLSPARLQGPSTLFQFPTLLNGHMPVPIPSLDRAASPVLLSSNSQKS
An outline of the steps: as §1

Sequence of ELF1 (P32519 whole entry): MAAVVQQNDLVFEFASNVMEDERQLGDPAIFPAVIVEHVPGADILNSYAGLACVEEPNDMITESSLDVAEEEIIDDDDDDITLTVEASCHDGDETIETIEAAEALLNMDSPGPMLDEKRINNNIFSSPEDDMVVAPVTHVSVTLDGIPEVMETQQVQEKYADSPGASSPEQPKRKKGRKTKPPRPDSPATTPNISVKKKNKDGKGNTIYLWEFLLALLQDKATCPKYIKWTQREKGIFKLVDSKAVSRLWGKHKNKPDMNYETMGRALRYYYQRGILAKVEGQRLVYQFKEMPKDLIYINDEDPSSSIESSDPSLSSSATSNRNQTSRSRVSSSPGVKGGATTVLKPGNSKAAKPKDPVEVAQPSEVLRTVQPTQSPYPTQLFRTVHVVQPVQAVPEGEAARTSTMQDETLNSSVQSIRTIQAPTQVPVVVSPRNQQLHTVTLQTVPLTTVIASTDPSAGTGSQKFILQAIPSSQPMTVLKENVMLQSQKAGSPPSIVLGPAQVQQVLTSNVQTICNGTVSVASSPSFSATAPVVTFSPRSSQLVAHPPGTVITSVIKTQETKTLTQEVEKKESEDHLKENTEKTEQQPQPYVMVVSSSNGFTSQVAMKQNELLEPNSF
Sequence of SPIB (Q01892 whole entry): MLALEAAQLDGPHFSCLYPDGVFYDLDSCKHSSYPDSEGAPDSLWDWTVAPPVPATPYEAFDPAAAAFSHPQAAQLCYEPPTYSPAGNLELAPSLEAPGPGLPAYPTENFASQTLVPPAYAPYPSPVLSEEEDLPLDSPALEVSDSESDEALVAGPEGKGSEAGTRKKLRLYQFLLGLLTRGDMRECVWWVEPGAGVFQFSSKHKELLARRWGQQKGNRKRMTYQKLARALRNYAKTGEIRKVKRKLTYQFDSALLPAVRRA

On to TTCCAT, for which the binding signal is 1.38 fold enrichment (6-mer frequency, TF over GST control) in [1]; 1.29 fold enrichment (6-mer frequency, TF over GST control) in experiment [2]; 1.22 fold enrichment (6-mer frequency, TF over GST control) in [3]; 1.25 fold enrichment (6-mer frequency, TF over GST control) in experiment [4]; 1.33 fold enrichment (6-mer frequency, TF over GST control) in experiment [5]; 1.28 fold enrichment (6-mer frequency, TF over GST control) in [6]. In addition, the binding signal in experiment [7] was 1.34 fold enrichment (6-mer frequency, TF over GST control); in experiment [8], 1.32 fold enrichment (6-mer frequency, TF over GST control); in experiment [9], 1.28 fold enrichment (6-mer frequency, TF over GST control).
ACATCT: the binding signal is 1.39 fold enrichment (6-mer frequency, TF over GST control) in experiment [1]; 1.35 fold enrichment (6-mer frequency, TF over GST control) in [2]; 1.35 fold enrichment (6-mer frequency, TF over GST control) in experiment [3]; 1.34 fold enrichment (6-mer frequency, TF over GST control) in [4]; 1.38 fold enrichment (6-mer frequency, TF over GST control) in [5]; 1.3 fold enrichment (6-mer frequency, TF over GST control) in experiment [6]. Moreover, the binding signal was 1.4 fold enrichment (6-mer frequency, TF over GST control) in experiment [7]; 1.27 fold enrichment (6-mer frequency, TF over GST control) in [8]; 1.44 fold enrichment (6-mer frequency, TF over GST control) in experiment [9].
For the sequence TATTCC, the binding signal in [1] is 1.65 fold enrichment (6-mer frequency, TF over GST control); in [2], 1.68 fold enrichment (6-mer frequency, TF over GST control); in experiment [3] it was 1.6 fold enrichment (6-mer frequency, TF over GST control); in [4], 1.52 fold enrichment (6-mer frequency, TF over GST control); in experiment [5] it was 1.59 fold enrichment (6-mer frequency, TF over GST control); in experiment [6], 1.58 fold enrichment (6-mer frequency, TF over GST control). For the same sequence, the binding signal in [7] was 1.48 fold enrichment (6-mer frequency, TF over GST control); in [8], 1.49 fold enrichment (6-mer frequency, TF over GST control); in [9], 1.56 fold enrichment (6-mer frequency, TF over GST control).
In the case of CCTATC, the binding signal is 1.27 fold enrichment (6-mer frequency, TF over GST control) in [1]; 1.27 fold enrichment (6-mer frequency, TF over GST control) in [2]; 1.13 fold enrichment (6-mer frequency, TF over GST control) in [3]; 1.15 fold enrichment (6-mer frequency, TF over GST control) in experiment [4]; 1.15 fold enrichment (6-mer frequency, TF over GST control) in [5]; 1.18 fold enrichment (6-mer frequency, TF over GST control) in [6]. Also, the binding signal is 1.14 fold enrichment (6-mer frequency, TF over GST control) in experiment [7]; 1.31 fold enrichment (6-mer frequency, TF over GST control) in experiment [8]; 1.45 fold enrichment (6-mer frequency, TF over GST control) in [9].
Take ATCTCT: the binding signal was 1.29 fold enrichment (6-mer frequency, TF over GST control) in experiment [1]; 1.24 fold enrichment (6-mer frequency, TF over GST control) in experiment [2]; 1.33 fold enrichment (6-mer frequency, TF over GST control) in experiment [3]; 1.17 fold enrichment (6-mer frequency, TF over GST control) in experiment [4]; 1.29 fold enrichment (6-mer frequency, TF over GST control) in experiment [5]; 1.49 fold enrichment (6-mer frequency, TF over GST control) in experiment [6]. The binding signal was 1.27 fold enrichment (6-mer frequency, TF over GST control) in [7]; 1.36 fold enrichment (6-mer frequency, TF over GST control) in [8]; 1.3 fold enrichment (6-mer frequency, TF over GST control) in experiment [9].
With TGATCT, the binding signal in experiment [1] was 1.21 fold enrichment (6-mer frequency, TF over GST control); in [2], 1.33 fold enrichment (6-mer frequency, TF over GST control); in experiment [3], 1.18 fold enrichment (6-mer frequency, TF over GST control); in experiment [4] it was 1.22 fold enrichment (6-mer frequency, TF over GST control); in [5] it was 1.18 fold enrichment (6-mer frequency, TF over GST control); in [6], 1.22 fold enrichment (6-mer frequency, TF over GST control). Also, the binding signal in experiment [7] is 1.15 fold enrichment (6-mer frequency, TF over GST control); in experiment [8], 1.28 fold enrichment (6-mer frequency, TF over GST control); in [9] it was 1.23 fold enrichment (6-mer frequency, TF over GST control).
Turning to CCTTTT, the binding signal in experiment [1] was 1.49 fold enrichment (6-mer frequency, TF over GST control); in experiment [2], 1.46 fold enrichment (6-mer frequency, TF over GST control); in experiment [3], 1.46 fold enrichment (6-mer frequency, TF over GST control); in [4] it was 1.56 fold enrichment (6-mer frequency, TF over GST control); in [5], 1.52 fold enrichment (6-mer frequency, TF over GST control); in experiment [6] it was 1.49 fold enrichment (6-mer frequency, TF over GST control). Further, the binding signal in experiment [7] is 2.05 fold enrichment (6-mer frequency, TF over GST control); in experiment [8], 1.67 fold enrichment (6-mer frequency, TF over GST control); in experiment [9], 1.64 fold enrichment (6-mer frequency, TF over GST control).
GCGATG: the binding signal in experiment [1] was 1.2 fold enrichment (6-mer frequency, TF over GST control); in experiment [2], 1.48 fold enrichment (6-mer frequency, TF over GST control); in experiment [3], 1.37 fold enrichment (6-mer frequency, TF over GST control); in [4] it was 1.23 fold enrichment (6-mer frequency, TF over GST control); in [5], 1.31 fold enrichment (6-mer frequency, TF over GST control); in experiment [6] it was 1.25 fold enrichment (6-mer frequency, TF over GST control). Also, the binding signal in [7] is 1.34 fold enrichment (6-mer frequency, TF over GST control); in [8] it was 1.29 fold enrichment (6-mer frequency, TF over GST control); in [9], 1.31 fold enrichment (6-mer frequency, TF over GST control).
